# Source: PubChem BioAssay
# Rows were chosen to be rich in hits. Some 19% of all compounds tested hit in one or more screens of this group.
# IL1B secr inh – qHTS for Inhibitors of Inflammasome Signaling: IL-1-beta AlphaLISA Primary Screen | THP-1 LPS/ATP IL-1B secretion, AlphaLISA, 16 h; stronger effect = lower value | 4.7% of 360,000 active | AID 743279, 2014 | activity change, % at 57.5 µM; in the data active means activity change below about -50%; inconclusive means mostly about -30% to -49%
#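 Secreted IL-1B measured by AlphaLISA bead assay after 16 h compound exposure of THP-1 cells; compounds (final up to 57.5 uM) added 1 h before LPS (250 ng/mL) and ATP (1.25 mM) stimulation; lower signal means less secretion.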
# HT1080-NT tox – qHTS for induction of synthetic lethality in tumor cells producing 2HG: qHTS for the HT-1080-NT fibrosarcoma cell line; HT-1080-NT fibrosarcoma viability, CellTiter-Glo ATP luminescence, 48 h; 1.6% of 360,000 active; Potency, µM (top dose mostly 46.1 µM), for inactives: at the top dose activity, negative = less viability, usual class: cytotoxic;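 further: NT is the 2HG producing partner of a matched IDH1 knockdown line; potency means the concentration at half of the fitted maximal effect; 0% = DMSO-treated cells and -100% = media-only wells without cells; nearly all actives have a fitted effect of over 55% in size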
#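 Fibrosarcoma NT cells, 750 per well in 5% FBS RPMI, were exposed to compound for 48 hours. Viability: CellTiter-Glo luminescence.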
# HT1080 IDH1KD tx – qHTS for induction of synthetic lethality in tumor cells producing 2HG: qHTS for the HT-1080-IDH1KD cell line; Potency, µM (highest dose often 46.1 µM), for inactives: at the highest dose activity, negative = toxicity, most hits filed as cytotoxic; HT-1080 IDH1 knockdown viability, ATP luminescence, 48 h; 2% of 360,000 active;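 further: potency means the concentration at half of the fitted maximal effect; 0% = DMSO wells and -100% = cell-free medium wells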
#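 CellTiter-Glo luminescence after 48 h compound exposure at 37 degrees C of IDH1-knockdown HT-1080 cells in 5% FBS RPMI. %Activity scaled between DMSO wells and cell-free media wells, with curves fitted and assigned curve classes.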
# DT40 TDP1 CPT – qHTS for Inhibitors of human tyrosyl-DNA phosphodiesterase 1 (TDP1): qHTS in cells in presence of CPT; AID 686979, 2013; 12% of 420,000 active; Potency, µM (top dose mostly 46.2 µM), inactives show top-dose activity change, negative = growth inhibition, usual class: inhibitors; chicken DT40 Tdp1-/-;hTDP1 cells + 20 nM CPT, ATP luminescence, 48 h; further: potency means the concentration at half of the fitted maximal effect; nearly all actives have a fitted effect of over 55% in size
#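 Chicken DT40 Tdp1-/- cells stably complemented with human TDP1 were seeded at 400 cells/well in medium containing 20 nM camptothecin, exposed to pin-transferred compounds, and grown at 37 °C for at least 48 hr. Viability was read as ATP luminescence.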
# DT40 TDP1 no CPT – qHTS for Inhibitors of human tyrosyl-DNA phosphodiesterase 1 (TDP1): qHTS in cells in absence of CPT. DT40 Tdp1-/- hTDP1 cells, no CPT, ATP luminescence, 48 h. Potency, µM (highest dose often 46.2 µM), inactives show top-dose activity change, negative = growth inhibition, hits mostly inhibitors. 15% of 420,000 active. AID 686978, 2013; further: potency means the concentration at half of the fitted maximal effect; nearly all actives have a fitted effect of over 55% in size
#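 Chicken DT40 Tdp1-/- cells stably complemented with human TDP1 were seeded at 400 cells/well with DMSO in place of 20 nM camptothecin. After compound pinning, cells grew at least 48 hr at 37 °C; viability read by CellTiter-Glo luminescence.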
# ELG1 repair inh – qHTS screen for small molecules that inhibit ELG1-dependent DNA repair in human embryonic kidney (HEK293T) cells expressing luciferase-tagged ELG1. 2.3% of 330,000 active. HEK293T ELG1-luciferase reporter, luminescence, 16 h; DNA damage induced by 5-fluorouridine. Potency, µM (titrated, usually from 46.1 µM), without a hit: top-dose activity change, negative = inhibition, hits mostly inhibitors; further: potency means the concentration at half of the fitted maximal effect; nearly all actives have a fitted effect of over 55% in size
#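 Step one: seed 2,000 cells per well. Step two: pin-transfer compound or DMSO alongside 5-fluorouridine. Step three: incubate 16 hr, 37 °C, 5% CO2. Step four: add ONE-Glo, wait 30 min, read luminescence.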
# Active calls of the source: *; ? = inconclusive; · = no result shown; ! = not active in a repeat; [ ] = remark or other dose. Unless noted, the call rests on the fitted dose curve; in most records, active means well fitted curve in the direction sought with a large enough effect; inconclusive means small, poorly fitted or top-dose-only effect, or another doubt; inactive means no such curve, though single readings can be large; an effect the other way counts as inactive or inconclusive. Unless noted, on the % scale 0 is the no-effect control and ±100 the full control effect.
SMILES,IL1B secr inh,HT1080-NT tox,HT1080 IDH1KD tx,DT40 TDP1 CPT,DT40 TDP1 no CPT,ELG1 repair inh
COc1ccc(OC)c(NC(=O)CN2CCCN(Cc3ccccc3Cl)S2(=O)=O)c1,·,·,·,?,23.1µM*,·
CC1CCn2c(nc3cc(C(=O)NCc4ccccc4)ccc32)C1 (stereo not drawn),·,·,·,3.5%,-26.7%,·
O=C(NCc1ccccn1)c1cc(Cl)ccc1OCc1ccccc1,-53.3*,-9.1%,-18.6%,?,?,16.4µM*
Cc1c(-c2nc(-c3ccc4c(c3)[nH]c(=O)n4C)no2)cccc1[N+](=O)[O-],·,·,·,7.0%,4.6%,·
CN(C)c1ccc(-c2ccnc3c2CC(C)(C(=O)NCc2ccco2)O3)cc1 (stereo not drawn),-4.7,?,?,4.11µM*,6.51µM*,·
CCC(=O)N1CCc2cc(S(=O)(=O)NC(CC(C)C)C(=O)Nc3cccc(C)c3C)ccc21 (stereo not drawn),·,·,·,-19.7%,-20.4%,·
O=C(Nc1cccc(O)c1)c1noc2c1CCc1ccccc1-2,-83.3*,-25.8%,-28.5%,16.4µM*!,?,?
O=C(c1ccco1)N1N=C(c2ccccc2O)CC1c1cccs1 (stereo not drawn),0.3,1.3%,2.4%,-26.9%,?,·
COc1ccccc1CNC(=O)c1ccc(N2Cc3cccc(OC)c3Oc3ncccc32)s1,·,·,·,14.6µM*,11.6µM*,·
Cc1cc(C)cc(OCC(=O)Nc2ccc(S(=O)(=O)Nc3onc(C)c3C)cc2)c1,·,·,·,1.9%,-7.9%,·
CC(=O)N1N=C(c2ccc3ccccc3c2)OC1(C)C,10.3,0.4%,3.1%,18.4µM*,?,1.8%
Cc1nc2cc(F)ccc2n1C1CCN(C(=O)c2c(F)cccc2F)CC1,23.8,-19.3%,-1.0%,11.6µM*,20.6µM*,?
Cc1ccc(N2C(=O)CC(N3CCN(c4ccc(F)cc4)CC3)C2=O)c(C)c1 (stereo not drawn),6.6,0.6%,2.2%,-1.7%,-5.4%,8.7%
O=S(=O)(c1ccc(OC(F)(F)F)cc1)N1CCC(c2nc3ccccc3s2)CC1,·,·,·,11.4%,22.9%,·
COc1ccc(OC)c(NC(=O)C2(C)CCN2C(=O)C2(c3ccccc3)CCCC2)c1 (stereo not drawn),2.0,-22.6%,-13.7%,?,23.1µM*,·
O=C(NC1CCCCC1)c1ccc2c(c1)N(Cc1ccccc1Cl)C(=O)c1ccccc1S2,·,·,·,-19.7%,?,·
COc1ccc2oc(-c3ccc(C)c(NC(=O)c4ccc(N5CCCCC5)c([N+](=O)[O-])c4)c3)nc2c1,·,·,·,-1.7%,2.7%,·
CC1CCN(CCCOc2ccc(Br)cc2Cl)CC1,-59.8*,-18.5%,-29.2%,-12.2%,-26.0%,9.5%
CC[N+]1(CC)CCC(=C(c2ccccc2)c2ccccc2)C1C (stereo not drawn),·,·,·,5.31µM*,3.35µM*,·
CC(C)CNS(=O)(=O)c1ccc(CCC(=O)N2CCN(c3ccc(F)cc3)CC2)cc1,0.0,-9.2%,-8.6%,-25.0%,-20.5%,11.6µM*
O=C(C1=C[C@H](c2ccccc2)C[C@H](OCc2ccc(CO)cc2)O1)N1CCN(Cc2ccc3c(c2)OCO3)CC1,-52.7*,-28.7%,-26.8%,?,20.6µM*,8.2µM*
O=[N+]([O-])c1ccc(NNC(=S)Nc2ccc(F)cc2)cc1,-58.5*,?,?,4.61µM*,3.26µM*,?
CCOC(=O)c1nn(-c2ccc(Br)cc2)cc1C(=O)c1cccc2ccccc12,-2.5,4.8%,?,8.2µM*,16.4µM*,?
Cc1[nH]c2ccccc2c1/C=C/c1cnc2ccccc2n1,·,·,·,?,12.6µM*,·
C[C@@](N)(C(=O)O)[C@@H]1C[C@@H]1C(=O)O,·,·,·,-17.5%,-18.7%,·
SMILES,IL1B secr inh,HT1080-NT tox,HT1080 IDH1KD tx,DT40 TDP1 CPT,DT40 TDP1 no CPT,ELG1 repair inh
Cc1c(-c2cc(Br)ccc2O)nc2cc3c(cc2c1C)OCO3,21.0,-0.7%,-17.4%,?,-28.9%,?
CCCCn1c(N)c(N(CC(C)C)C(=O)CSc2nnc(C)n2-c2ccc(OC)cc2)c(=O)[nH]c1=O,0.9,9.3%,1.8%,6.6%,15.0%,1.6%
Cc1nnsc1S(=O)c1ccc(Cl)cc1 (stereo not drawn),-28.7,-2.8%,-3.4%,?,?,?
CCN(CC)Cc1cc2[nH]c3c4ccc(Cl)cc4ncc3c2cc1OC,-11.4,22.4µM*!,?,3.16µM*,5.01µM*,-0.8%
CCc1noc(C)c1C(=O)Nc1cccc2ncccc12,12.7,-1.7%,0.6%,2.6%,10.0%,1.7%
CC1(C(=O)NS(=O)(=O)c2ccc(F)cc2F)CCN1C(=O)CC1CCCCC1 (stereo not drawn),8.9,1.4%,22.1%,5.7%,1.9%,·
O=C1CC(c2ccc(O)cc2)Oc2cc(O)ccc21 (stereo not drawn),-11.8,0.0%,0.2%,-19.5%,-4.2%,·
NC(=O)[C@@H]1CCCN1C(=O)c1cc(NC(=O)c2ccccc2)cc2ncn(C3CCCC3)c12,·,·,·,-16.7%,-15.4%,·
Cc1ccc(CNC(=O)C2CCN(S(=O)(=O)c3cc(-c4noc(C)n4)ccc3C)CC2)cc1,·,·,·,4.61µM*,2.59µM*,·
C/C(=C1/C=Nc2ccccc21)c1ccc(N(C)C)cc1,·,·,·,7.94µM*,10µM*,·
CCCCn1c(N)c(N(CC(C)C)C(=O)c2cccc(-n3cnnn3)c2)c(=O)[nH]c1=O,0.9,-6.5%,-9.5%,2.0%,3.9%,27.9%
CN1C(=O)c2cccc3c(Cl)ccc(c23)C1=O,·,2.0%,8.4%[9.24 µM],-5.6%,-21.9%,0.8%
CSCCC(NC(=O)c1ccc(Cl)c([N+](=O)[O-])c1)C(=O)N1CCN(C/C=C/c2ccccc2)CC1 (stereo not drawn),-103.3*,-8.7%,-7.6%,18.4µM*,?,-1.0%
COC(=O)c1c(-c2cc(OC)c(OC)c(OC)c2)c2ccnc(OCc3ncccn3)c2c(=O)n1Cc1ccnc(C)c1,·,·,·,22.8%,-0.5%,·
